# MARV entry inh: blocks Marburg virus binding to or entry into cells | Marburg virus pseudotyped entry inhibition, cell reporter | Potency, µM (top dose mostly 37.8 µM), without a hit: at the highest dose activity change, negative = inhibition, most hits filed as inhibitors | 300,000 compounds, 1.8% hits; calls by dose curve; tested in HEK293 cells; further: potency means the concentration at half of the fitted maximal effect; on the % scale 0 is the no-effect control and ±100 the full control effect
# Shiga toxin inh: Shiga toxin inhibition; Vero cells, Shiga toxin protein synthesis inhibition reporter; inhibition, % at 38.7 µM; 290,000 compounds, 9.2% hits; in the data active means inhibition mostly above about 28%, no sharp cut-off; inactive means mostly below about 43%; further: 0% is about no effect
# HCV inh: HCV inhibition. Huh7.5.1 HCVcc-Cre infection, luciferase reporter, 44 h. Potency, µM (highest dose often 41.8 µM), without a hit: top-dose activity change, negative = inhibition, actives largely listed as inhibitors. 340,000 compounds, 3.4% hits. AID 651820; active means well fitted inhibition curve with a large enough effect; inconclusive means small, poorly fitted or top-dose-only effect, or another doubt; inactive means no such curve, though single readings can be large or run the other way; further: potency means the concentration at half of the fitted maximal effect; on the % scale 0 is the no-effect control and ±100 the full control effect
#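 Cells (1,000/well) were plated 4 h before compound, then infected with HCVcc-Cre virus (~0.5 moi). After 44 h further culture, infection was read as luciferase luminescence following a 15 min substrate incubation at room temperature.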
# Lassa entry inh: inhibitors of Lassa virus binding or cell entry. Lassa virus pseudotype entry inhibition, cell reporter. Potency, µM (series often up to 37.9 µM), without a hit: at the highest dose activity change, negative = inhibition, usual class: inhibitors. 300,000 compounds, 1.2% hits. AID 540256; calls by dose curve; tested in HEK293 cells; further: potency means the concentration at half of the fitted maximal effect; on the % scale 0 is the no-effect control and ±100 the full control effect; nearly all actives have a fitted effect of over 50% in size
# CHX counter: counter-screen hit for Shiga toxin inhibitors, cycloheximide | cell reporter, cycloheximide protein synthesis inhibition counterscreen | max response, % | 300,000 compounds, 12% hits | AID 2314; in the data active means max response mostly above about 13%, no sharp cut-off; inactive means mostly below about 14%; further: read at 38.3 µM for the half of the compounds with a filed dose; 0% is about no effect
# FMDV inh: antivirals against foot and mouth disease virus | Potency, µM (highest dose often 57.9 µM), for the others: top-dose activity change, negative = inhibition, hits mostly inhibitors | FMDV antiviral cell-based qHTS | 410,000 compounds, 1.2% hits; calls by dose curve; tested in HEK293T cells; further: read-out not given here; potency means the concentration at half of the fitted maximal effect; on the % scale 0 is the no-effect control and ±100 the full control effect; nearly all actives have a fitted effect of over 45% in size
# Starred values were filed as active, the others as inactive; u = inconclusive; x = no result shown; [ ] = another dose, or the depositor's remark. Rows were chosen to be rich in hits. Some 13% of all compounds tested hit in one or more screens of this group.
SMILES,MARV entry inh,Shiga toxin inh,HCV inh,Lassa entry inh,CHX counter,FMDV inh
Cc1ccc2c(c1)COc1c3ccc(C(=O)NCCO)cc3nn1-2,x,74*,-21%,x,61*,48%
CCn1c(NCc2cccc(OC)c2OC)nc2ccccc21,1%,26*,0%,5%,13,42%
O=c1[nH]c2ccccc2n1C1CCN(C(CCc2ccccc2)c2nnnn2-c2ccc3c(c2)OCCO3)CC1 (stereo not drawn),x,x,x,x,x,25µM*
CC(C)n1nnc2c(=O)oc3ccccc3c21,8%,-14,25%,11%,2,-20%
CCN(CC)CCn1c(NC(=O)c2ccccc2O)nc2ccccc21,x,x,u,x,26*,41%
CCOC(=O)C1=C(COC(=O)COc2ccccc2C=O)NC(=O)NC1C (stereo not drawn),u,x,3%,-4%,x,-3%
CCOC(=O)c1cc(-c2ccccc2)n(CCC(=O)Nc2cc(C)cc(C)c2)c1C,x,x,x,-9%[46.1 µM],x,-23%
CCC(=O)c1ccc(N2CCN(C(=O)c3ccccc3F)CC2)c(F)c1,u,-5,u,-2%,20,-10%
NC(=O)c1ccsc1NC(=O)COC(=O)CNC(=O)c1cccc([N+](=O)[O-])c1,x,x,-10%,x,x,-13%
S=C(NCCN1CCCCC1)Nc1ccccc1,x,-13,-17%,x,0,14%
CCOC(=O)C1=C(C)NC(=O)NC1c1ccc(OCC(=O)OC)c(OC)c1 (stereo not drawn),-11%,13,6%,-1%,-2,0%
Cc1c2c(=O)n(-c3nc4ccccc4s3)nc-2cc(O)n1Cc1ccccc1,x,22,4%,x,11,7.1µM*
Cc1cccc(NC(=O)c2ccc(COc3ccc4ccccc4c3)o2)n1,x,11,-14%,x,14,14%
Cc1ccc(S(=O)(=O)CCC(=O)OCC(=O)NNC(=O)c2ccc([N+](=O)[O-])cc2)cc1,-4%,x,7%,2%,x,-16%
COC(=O)N/N=C/c1ccccc1,13%[46.1 µM],30,1%,6%[46.1 µM],17*,6%
O=C(NCc1ccccc1Cl)C1CC(=O)N(Cc2ccccc2)C1 (stereo not drawn),-2%,-13,16%,2%,0,2%
COc1ccc(NC(=O)c2ccccc2C)cc1,u,x,2%,u,34*,2%
O=C(CN1CCCC1)Nc1ccc(OCc2ccccc2)cc1,x,27,10µM*,x,27*,20%
Cc1ccc(OCC(=O)c2ccc3c(c2)CCCC3)cc1C,0%,92*,u,-2%,36*,32%
O=C(COc1ccc(Cl)cc1Cl)Nc1ccc(Cl)cn1,u,92*,-22%,u,30*,x
Cc1ccc(NC(=S)Nc2c(C)n(C)n(-c3ccccc3)c2=O)cc1,u,-9,18%,5%,-1,-3%
Cc1cccc(C)c1NC(=S)NCCSc1ccc(Cl)cc1,u,21,10µM*,u,-1,1%
O=C1c2ccccc2CN1CCNC(=S)NC1CCCCC1,u,45*,-13%,11%,31*,70%
CC(CN1CCOCC1)OC(=O)c1ccccc1Cl (stereo not drawn),u,9,22%,21%,10*,0%
O=C(COC(=O)Cc1n[nH]c(=O)c2ccccc12)Nc1ncc(Cl)cc1Cl,x,x,3%,x,x,-12%
SMILES,MARV entry inh,Shiga toxin inh,HCV inh,Lassa entry inh,CHX counter,FMDV inh
O=C1SC(SCc2ccccc2)=N/C1=C\c1ccco1,16%,48*,u,-4%,24,1%
O=C(N/N=C/c1ccc2cccnc2c1)c1ccco1,u,72*,11%,u,25,-3%
CC(=O)O[C@@H]1CC[C@@]2(C)[C@H](C1)[C@H](OC(C)=O)C[C@@H]1[C@@H]2C[C@H]2[C@@H]3CN4C[C@H](C)CC[C@H]4[C@H](C)[C@H]3CC[C@@]12O,x,-12,x,x,8,x
Cc1cc2c(cc1S(=O)(=O)NCc1ccccc1)NC(=O)CO2,-13%[46.1 µM],x,-1%,13%,x,36%
c1cc(OCCCN2CCCCC2)ccc1CN1CCCCC1,u,-1,u,7%[46.1 µM],-3,-14%
O=C(COC(=O)CNC(=O)c1ccccc1)Nc1ccc(S(=O)(=O)N2CCCC2)cc1,8%,-12,u,-1%,-4,12%
Cc1c(Cl)cccc1NC(=O)CCC(=O)NNC(=O)c1ccccc1,8%,-16,-2%,2%,1,-14%
